Only some compounds are listed: those with a hit (about 12% of all), similar ones and a draw of the others.
Sm TGR block: inhibitors of Schistosoma mansoni thioredoxin glutathione reductase; Potency, µM (highest dose often 114 µM), for inactives: at the highest dose activity change, negative = inhibition, actives largely listed as inhibitors; AID 485364; purified TGR, DTNB reduction, TNB absorbance 405 nm; hit rate 3% among 360,000; active means well fitted inhibition curve with a large enough effect; inconclusive means small, poorly fitted or top-dose-only effect; inactive means no such curve, though single readings can be large or run the other way; further: potency means the concentration at half of the fitted maximal effect; on the % scale 0 is the no-effect control and ±100 the full control effect; nearly all actives have a fitted effect of over 60% in size
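First, TGR (20 nM dispensed) and NADPH were mixed with compound. Second, a 15 min room-temperature incubation followed. Third, further NADPH and then DTNB were added to start the reaction. Finally, TNB absorbance was monitored kinetically.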
FMDV inh: antivirals against foot and mouth disease virus; FMDV antiviral cell-based qHTS; Potency, µM (top dose mostly 57.9 µM), for inactives: top-dose activity change, negative = inhibition, actives largely listed as inhibitors; AID 1159524; hit rate 1.2% among 410,000; calls by dose curve; tested in HEK293T cells; further: read-out not given here; potency means the concentration at half of the fitted maximal effect; on the % scale 0 is the no-effect control and ±100 the full control effect; nearly all actives have a fitted effect of over 45% in size
Shiga toxin inh: inhibitors of Shiga toxin in Vero cells; Vero cells, Shiga toxin protein synthesis inhibition reporter; inhibition, % at 38.7 µM; hit rate 9.2% among 290,000; AID 2315; in the data active means inhibition mostly above about 28%, no sharp cut-off; inactive means mostly below about 43%; further: 0% is about no effect
Cycloheximide cs: counter-screen for Shiga toxin inhibitors: cycloheximide protein synthesis inhibition. cell reporter, cycloheximide protein synthesis inhibition counterscreen. max response, %. hit rate 12% among 300,000; in the data active means max response mostly above about 13%, no sharp cut-off; inactive means mostly below about 14%; further: read at 38.3 µM for the half of the compounds with a filed dose; 0% is about no effect
Starred values were filed as active, the others as inactive.

Results for CCOC(=O)c1sc2ncnc(N3CCN(C(=O)OCC)CC3)c2c1C ?
Sm TGR block: 7%; FMDV inh: 16µM*; Shiga toxin inh: -9; Cycloheximide cs: -3

What do the screens show for `CC1CCc2nc(NC(=O)Nc3ccc4c(c3)OCO4)sc2C1` (stereo not given)?
Sm TGR block: -12%; FMDV inh: 26%; Shiga toxin inh: 91*; Cycloheximide cs: 45*

How did COc1ccccc1C1CN(Cc2cccc(OCCO)c2)Cc2ccccc2O1 (stereo not given) do in these assays?
FMDV inh: 0%

How did CN=c1scc(C)n1/N=C/c1ccc(O)c(O)c1O do in these assays?
Sm TGR block: 22µM*; FMDV inh: -24%; Shiga toxin inh: -15; Cycloheximide cs: -11

How did CC1(C)CC(C(=O)Nc2ccccc2)C(=O)O1 (stereo not given) do in these assays?
FMDV inh: 18%

What do the screens show for `Cc1ccc(C(=O)Nc2ccc3c(c2)OCO3)cc1S(=O)(=O)N1CCCC1`?
Sm TGR block: -3%; FMDV inh: -6%; Shiga toxin inh: 45*; Cycloheximide cs: 46*

How did N#Cc1c2c(c(N3CCN(c4ccccn4)CC3)n3c1nc1ccccc13)CCC2 do in these assays?
Sm TGR block: 40µM*; Shiga toxin inh: -9; Cycloheximide cs: -10

Results for COc1ccccc1NC(=O)C(C/C=C(\C)Cl)C(C)=O (stereo not given) ?
Sm TGR block: -2%; Shiga toxin inh: -5; Cycloheximide cs: -4

How did COc1ccc(OC)c(NC(=O)c2cc3c(=O)n4ccccc4nc3n2C)c1 do in these assays?
Sm TGR block: 1%; FMDV inh: -12%; Shiga toxin inh: 2; Cycloheximide cs: 15

What do the screens show for `NC(=O)CSc1nnc(-c2cnccn2)n1Cc1ccco1`?
Sm TGR block: inconclusive; FMDV inh: 4%; Shiga toxin inh: -5; Cycloheximide cs: 7

How did CC(C)c1ccc(Nc2ccc(C(=O)O)cc2[N+](=O)[O-])cc1 do in these assays?
Sm TGR block: -6%; FMDV inh: 23%; Shiga toxin inh: 43; Cycloheximide cs: 19*

What do the screens show for `COc1ccccc1OCCNC(=O)c1ccc2c(c1)CCC2`?
Sm TGR block: 1%; FMDV inh: 0%; Shiga toxin inh: 65*; Cycloheximide cs: 24*

How did Cc1cccc(-c2nnc(SCC(=O)N3CCCCC3)o2)c1 do in these assays?
Sm TGR block: -2%; FMDV inh: 31%

Results for Cc1c(NC(=O)c2cc([N+](=O)[O-])ccc2N2CCOCC2)cccc1-c1nc2ccccc2o1 ?
Sm TGR block: 12%; FMDV inh: -20%

How did N#C/C(=C\c1cccnc1)c1ccc(Br)cc1 do in these assays?
Sm TGR block: -2%; FMDV inh: 16%; Shiga toxin inh: 44; Cycloheximide cs: 47*

What do the screens show for `Nc1sc(-c2ccccc2)cc1C(=O)N1CCNCC1`?
FMDV inh: 2%

Results for Cc1csc2nc(COc3ccc(NC(=O)COc4ccccc4F)cc3)cc(=O)n12 ?
Sm TGR block: -3%; FMDV inh: inconclusive

Results for Cc1ccc(/C=C2/C(=O)NC(=O)N(CCc3ccc(F)cc3)C2=O)o1 ?
Sm TGR block: inconclusive; FMDV inh: 25µM*; Shiga toxin inh: -6; Cycloheximide cs: -2

How did Cc1cc(C(=O)NCc2ccccc2Br)no1 do in these assays?
Sm TGR block: -2%; FMDV inh: 50%; Shiga toxin inh: 36; Cycloheximide cs: 16*

How did CCOC(=O)C(NC(=O)c1ccc(F)cc1)(Nc1sc2c(c1C(N)=O)CCC2)C(F)(F)F (stereo not given) do in these assays?
Sm TGR block: inconclusive; FMDV inh: -10%; Shiga toxin inh: 14; Cycloheximide cs: -2

How did COCCN(C(=O)c1ccccc1F)c1nnc(-c2ccc(OC)cc2)s1 do in these assays?
Sm TGR block: 3%; FMDV inh: 33%; Shiga toxin inh: 46*; Cycloheximide cs: 32*

How did CN(C)CCCNC(=O)CC(c1ccc(F)cc1)c1ccco1 (stereo not given) do in these assays?
Sm TGR block: -13%; FMDV inh: -22%; Shiga toxin inh: -7; Cycloheximide cs: -4

How did CCC1CN(C(=O)N2CCC(C(=O)N3CCN(c4ccccc4F)CC3)CC2)c2ccccc2O1 (stereo not given) do in these assays?
Sm TGR block: -12%; FMDV inh: inconclusive

How did Cc1nnc(SC2CC(=O)N(c3ccccc3)C2=O)s1 (stereo not given) do in these assays?
Sm TGR block: 2.5µM*; FMDV inh: -10%; Shiga toxin inh: 0; Cycloheximide cs: 4

How did COc1ccc2oc(-c3ccc(NC(=O)c4ccc(Cl)cc4Cl)cc3)nc2c1 do in these assays?
Sm TGR block: 5%; FMDV inh: inconclusive

What do the screens show for `COC(=O)C1CCN(C(=O)Cc2ccc(Br)cc2)CC1`?
Sm TGR block: 6%; FMDV inh: 15%; Shiga toxin inh: 66*; Cycloheximide cs: 28*

What do the screens show for `O=[N+]([O-])c1ccc(Sc2ccccc2)nc1`?
Sm TGR block: 0%; FMDV inh: -5%; Shiga toxin inh: 10; Cycloheximide cs: -2

What do the screens show for `O=C(COC(=O)c1ccc([N+](=O)[O-])o1)Nc1cccc2ccccc12`?
Sm TGR block: 14µM*; FMDV inh: -11%; Shiga toxin inh: 4; Cycloheximide cs: 8

What do the screens show for `O=C(NCc1ccc(F)cc1)c1cc2ccccc2o1`?
Sm TGR block: -9%; FMDV inh: 29%; Shiga toxin inh: 32; Cycloheximide cs: 14*

What do the screens show for `O=C(Nc1ccc(F)cc1)c1cccc2ccccc12`?
Sm TGR block: 0%; FMDV inh: 55%; Shiga toxin inh: 15; Cycloheximide cs: 24*

Results for Cc1ccc(CCNC(=O)c2ccc(CSc3nc4ccncc4n3Cc3ccc(F)cc3)cc2)cc1 ?
Sm TGR block: 1%; FMDV inh: inconclusive

Results for COc1ccc(Cn2ccnc2SCC(=O)Nc2ccc(C)cc2C)cc1 ?
Sm TGR block: 1%; FMDV inh: 11%

Results for CCOc1nc(C)ccc1-c1noc(-c2ccccn2)n1 ?
Sm TGR block: 1%; FMDV inh: 3%; Shiga toxin inh: 34; Cycloheximide cs: 26*

How did COc1ccc(OC)c(S(=O)(=O)NCc2ccccn2)c1 do in these assays?
Sm TGR block: 10%; FMDV inh: 58%; Shiga toxin inh: -11; Cycloheximide cs: -1

What do the screens show for `CCOCCCNC(=O)C(c1ccc(Cl)cc1)N(Cc1ccc2c(c1)OCO2)C(=O)c1ccc(NC(C)=O)cc1` (stereo not given)?
Sm TGR block: 25%; FMDV inh: -17%

Results for O=C1CS/C(=N/N=C/c2ccco2)N1Cc1ccc(F)cc1 ?
Sm TGR block: 25µM*; FMDV inh: 5%; Shiga toxin inh: 38; Cycloheximide cs: 11

What do the screens show for `Cc1cccc(C(=O)OC2CCOC2=O)c1O` (stereo not given)?
Sm TGR block: -1%; FMDV inh: -13%; Shiga toxin inh: 32; Cycloheximide cs: -2

What do the screens show for `O=C1N=C(N2CCOCC2)S/C1=C1\C(=O)N(Cc2ccccc2)c2ccccc21`?
Sm TGR block: 0%; FMDV inh: 43%; Shiga toxin inh: 24; Cycloheximide cs: 15

What do the screens show for `O=C(NCc1ccccn1)Nc1ccc(Br)cc1Cl`?
Sm TGR block: 2%; FMDV inh: 38%; Shiga toxin inh: 136*; Cycloheximide cs: 63*

Results for CC(=O)Nc1ccc(C(=O)N/N=C(\C)CC(=O)Nc2ccc(OCc3ccccc3)cc2)cc1 ?
Sm TGR block: -12%; FMDV inh: 2%; Shiga toxin inh: -2; Cycloheximide cs: 18*

What do the screens show for `COC(=O)c1ccccc1Oc1ccc(NC(=O)c2ccco2)cc1`?
Sm TGR block: -12%; FMDV inh: 16%; Shiga toxin inh: 39; Cycloheximide cs: 11

Compound activity: PubChem BioAssay, National Center for Advancing Translational Sciences (NCATS)
